A selection: hits, their analogues and other compounds. The true share with any hit is near 21%.
AMA1-RON2 inh: qHTS for Inhibitors of AMA1-RON; Towards Development of Antimalarial Drug Lead: Primary Screen; Potency, µM (series often up to 58.2 µM), for inactives: top-dose activity change, negative = inhibition, actives largely listed as inhibitors; AlphaScreen AMA1-biotinylated RON2 peptide binding; 360,000 compounds, 0.2% hits;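 further: potency means the concentration at half of the fitted maximal effect; 0% = vehicle wells and -100% = peptide control; nearly all actives have a fitted effect of over 45% in size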
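AMA1 (3D7) with his tag at 25 nM final met compounds first, then biotinylated RON2 peptide at 25 nM; detection used donor plus acceptor beads, 10 µg/mL apiece, read by AlphaScreen after 30 min at room temperature.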
Pf growth 96h: Primary qHTS for delayed death inhibitors of the malarial parasite plastid, 96 hour incubation | P. falciparum luciferase reporter growth, 96 h | Potency, µM (doses to about 28.7 µM), for inactives: top-dose activity change, negative = inhibition, usual class: inhibitors | 320,000 compounds, 6.9% hits | AID 504834, 2011; further: potency means the concentration at half of the fitted maximal effect; on the % scale 0 is the no-effect control and ±100 the full control effect
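P. falciparum expressing integrated firefly luciferase grown in erythrocytes (2% hematocrit, 0.05% parasitemia final) with compounds for 96 hours at 37 C, 5% CO2. Growth inhibition read as loss of luminescence after adding luciferase detection reagent.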
Pf growth 48h: Primary qHTS for delayed death inhibitors of the malarial parasite plastid, 48 hour incubation; P. falciparum luciferase growth in erythrocytes, 48 h; Potency, µM (top dose mostly 28.7 µM), inactives show top-dose activity change, negative = inhibition, actives largely listed as inhibitors; 310,000 compounds, 5.9% hits; AID 504832, 2011; further: potency means the concentration at half of the fitted maximal effect; on the % scale 0 is the no-effect control and ±100 the full control effect
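Erythrocytes infected with P. falciparum carrying an integrated firefly luciferase reporter (2% hematocrit, 0.1% parasitemia final) were exposed to compounds in RPMI 1640 with 0.5% Albumax at 37 C, 5% CO2. Growth inhibition was scored as reduced luminescence.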
CHX counter: Cycloheximide Counterscreen for Small Molecule Inhibitors of Shiga Toxin; max response, %; 300,000 compounds, 12% hits; cell reporter, cycloheximide protein synthesis inhibition counterscreen; in the data active means max response mostly above about 13%, no sharp cut-off; inactive means mostly below about 14%; further: read at 38.3 µM for the half of the compounds with a filed dose; 0% is about no effect
Shiga inhibitor: A qHTS for Small Molecule Inhibitors of Shiga Toxin | 290,000 compounds, 9.2% hits | Vero cells, Shiga toxin protein synthesis inhibition reporter | AID 2315, 2010 | inhibition, % at 38.7 µM; in the data active means inhibition mostly above about 28%, no sharp cut-off; inactive means mostly below about 43%; further: 0% is about no effect
HCV inhibitor: qHTS Assay for Inhibitors of Hepatitis C Virus (HCV); Potency, µM (series often up to 41.8 µM), for inactives: top-dose activity change, negative = inhibition, actives largely listed as inhibitors; 340,000 compounds, 3.4% hits; AID 651820, 2012; Huh7.5.1 HCVcc-Cre infection, luciferase reporter, 44 h; further: potency means the concentration at half of the fitted maximal effect; on the % scale 0 is the no-effect control and ±100 the full control effect
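Luciferase read-out (15 sec integration) after a 15 min room-temperature substrate step quantifies HCVcc-Cre infection. Cells, 1,000 per well, had compound added 4 h post-plating, then virus at ~0.5 moi, and were cultured 44 h.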
An asterisk follows results filed as active; ? = inconclusive; . = no result shown. Unless noted, the call rests on the fitted dose curve; in most records, active means well fitted curve in the direction sought with a large enough effect; inconclusive means small, poorly fitted or top-dose-only effect, or another doubt; inactive means no such curve, though single readings can be large; an effect the other way counts as inactive or inconclusive.

SMILES | AMA1-RON2 inh | Pf growth 96h | Pf growth 48h | CHX counter | Shiga inhibitor | HCV inhibitor
COc1ccc(CN(C(=O)CCC(=O)Nc2cc(C)on2)C(C(=O)NC(C)(C)C)c2cccc(OC)c2OC)cc1 (configuration not stated) | 12% | -25% | ? | -3 | 24 | 13%
O=C(c1cccs1)c1coc2ccc(O)cc12 | 1% | 1% | . | 75* | 81* | -22%
CC1CC(=O)Nc2ccccc2N1C(=O)Cn1cnc2ccccc2c1=O (configuration not stated) | -3% | 0% | 3% | . | . | 16%
COCCNC(=O)c1noc2c1CCc1cc(OC)ccc1-2 | -4% | ? | 81% | 35* | 66 | -1%
COc1ccccc1OCc1cc(C(=O)N2CCN(C)C(c3ccccc3)C2)no1 (configuration not stated) | -15% | 3% | ? | 59* | 81* | ?
CC(=O)c1ccc(OCCCC(=O)OCC(=O)Nc2c(C)nn(-c3ccccc3)c2C)cc1 | -2% | -30% | ? | . | . | 13%
FC(F)(F)c1cnc(C(c2ccccn2)c2ncn[nH]2)c(Cl)c1 (configuration not stated) | 91% | ? | 12µM* | -1 | 20 | -5%
Cc1cc(N2CCN(C(=O)c3ccco3)CC2)n2nc(-c3cccc(F)c3)cc2n1 | -11% | ? | ? | -4 | -17 | 10µM*
COc1ccc(S(=O)(=O)N2CCCCC2)cc1NC(=O)c1cncc(Br)c1 | 5% | -19% | -29% | . | . | 18%
CN(c1ccccc1C(=O)O)S(=O)(=O)c1ccc2[nH]c(=O)oc2c1 | . | 7% | 41% | . | . | .
CC1CC(NC(=O)c2c(O)nc3ccccn3c2=O)CC(C)(C)C1 (configuration not stated) | -8% | . | . | . | . | 15%
COc1ccccc1OC(=O)c1cc2ccccc2oc1=O | -10% | ? | -1% | 0 | 18 | 34%
CCn1c(SCC(=O)NC2CCCCC2)nc2ccccc2c1=O | 4% | 12µM* | 52% | -3 | 2 | 3%
Cc1c2ccccc2nc2c(F)c(N(C)C)c(F)c(F)c12 | 77% | 30% | -5% | 28* | 23 | -26%
O=C(O)c1ccc(N2CCCS2(=O)=O)cc1 | -4% | 55% | 26% | 7 | -3 | 10%
COc1ccc(-n2c(=O)c3c4c(sc3n3c(=S)[nH]nc23)CCCC4)cc1 | 22% | ? | 8% | 5 | -13 | 6%
COc1cc(NC(C)CCCN)c2nc(C)ccc2c1Oc1ccc(F)cc1 (configuration not stated) | 88% | . | . | . | . | .
CC1Cc2ccccc2N1C(=O)COC(=O)CCc1nc2ccccc2c(=O)[nH]1 (configuration not stated) | 10% | 11% | -7% | -4 | -10 | 7%
c1ccc2c(c1)oc1c(-c3cccc4nccn34)cccc12 | -8% | . | . | . | . | .
Cc1ccc(/C=N/NC(=O)c2ccco2)s1 | 14% | 154% | 85% | 53* | 71* | 15%
COc1ccccc1CNC(=O)[C@H](C)N1C(=O)N2CCc3c([nH]c4ccccc34)[C@@]2(C)C1=O | 0% | ? | -23% | -3 | -3 | ?
O=C(NCCN1CCOCC1)C1(C(F)(F)F)C/C(=C\CCO)CCCO1 (configuration not stated) | . | . | . | 0 | -6 | .
O=C1CC[C@@H]2C[C@@]3(C[C@@H]4CCN1[C@H]24)Nc1cc([N+](=O)[O-])ccc1NC3=NCc1ccccc1 | -3% | . | . | . | . | ?
Cc1nn2cc(-c3ccc(N)cc3)nc2s1 | -12% | 1% | 19% | 35* | 69* | 3%
C[C@@H]1CCCCO[C@@H](CN(C)Cc2ccncc2)[C@@H](C)CN([C@H](C)CO)C(=O)c2cc(NC(=O)c3ccccc3)ccc2O1 | 12% | . | . | . | . | .
SMILES | AMA1-RON2 inh | Pf growth 96h | Pf growth 48h | CHX counter | Shiga inhibitor | HCV inhibitor
C#CCOCCOCCOCCNc1nc(N2CCN(C(=O)[C@H]([C@@H](C)CC)n3cc([C@@H](N)CC(C)C)nn3)CC2)nc(N2CCN(C(=O)[C@H](Cc3cc4ccccc4[nH]3)n3cc([C@@H](N)CC(C)C)nn3)CC2)n1 | . | 3.3µM* | 10µM* | -1 | 14 | .
Cc1c(Nc2ccc3nonc3c2[N+](=O)[O-])c(=O)n(-c2ccccc2)n1C | -1% | 0.66µM* | 14% | -6 | 21 | 6%
Cc1nc(-c2ccccn2)nc(SCC(=O)c2ccc(F)cc2)c1Cl | 85% | ? | ? | -1 | 2 | ?
[O-]/C(=C(\C(=S)Nc1cccc2ccccc12)[n+]1ccccc1)c1ccc(Cl)s1 | -29% | ? | ? | 0 | 11 | 3%
CCOC(=O)c1nc2sc3c(c2c(=O)[nH]1)CCC(C)C3 (configuration not stated) | 53% | 86% | ? | 5 | -9 | 5%
COc1ccc(Cc2c(-c3ccc(C)cc3)nc3cc(C)c(Br)c(C)n23)c(C)c1 | -1% | . | . | . | . | .
OC(CNC1CCCCC1)COCCOc1ccc(Br)cc1 (configuration not stated) | -5% | 12µM* | 10µM* | -3 | -16 | 7.9µM*
O=C(Nc1ccccc1C(=O)O)c1cc(S(=O)(=O)N2CCCCC2)c(Cl)cc1Cl | -3% | 5% | -11% | 12 | 7 | -5%
CC(C)C(=O)N1CCC(Cc2ccccc2)CC1 | 15% | ? | 30% | -3 | -10 | 10%
Cc1cc(C)c(NC(=O)CS(=O)CC(=O)NC2CCCc3ccccc32)c(C)c1 (configuration not stated) | ? | 10µM* | -6% | -1 | 5 | ?
O=C(CN1C(=O)S/C(=C\C=C\c2ccccc2)C1=O)Nc1ccc(O)cc1 | 5% | -16% | 25% | 72* | 65* | -15%
COc1ccc(-c2sc(Nc3ccccc3)n[n+]2C)c(C)c1C | -2% | ? | 8% | 1 | 0 | ?
Cc1nn(C)c(C)c1NC(=O)COc1ccc(Cl)cc1 | 1% | 2% | -1% | . | . | 11µM*
Cc1cc(NC(=O)Cc2ccsc2)ccc1Br | 1% | 44% | 51% | 33* | 69* | ?
Fc1ccccc1N1CC(c2ccccc2)C(c2cccs2)=N1 (configuration not stated) | 297% | 12µM* | . | 0 | -9 | ?
CCOc1ccc(S(=O)(=O)N2CCN(C(=O)C3CCC3)CC2)cc1 | 25% | ? | -15% | . | . | -7%
COc1ccc(OC)c(NC(=O)CSc2ccc3nnc(-c4cccnc4)n3n2)c1 | ? | 12µM* | ? | 8 | 13 | 24%
O=C(NCCN1CCC(n2c(=O)[nH]c3ccccc32)CC1)c1ccc(F)cc1Cl | -3% | . | . | . | . | .

From PubChem
